Assay [1] in a line: Cell Viability - H-4-II-E (AID 543).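 Further: cells exposed to compound for 40 hours; on the % scale 0 is the no-effect control and ±100 the full control effect; nearly all actives have a fitted effect of over 35% in size.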 A digest of the protocol:
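AC50 from Hill-modelled qHTS concentration-response curves. H-4-II-E rat hepatoma cells in complete medium, 40 hr exposure at 37 °C, viability by CellTiter-Glo ATP luminescence.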

Assay [2] is described as follows: Cell Viability - SH-SY5Y (AID 544).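 Further: cells exposed to compound for 40 hours; nearly all actives have a fitted effect of over 55% in size.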 Particulars: SH-SY5Y neuroblastoma cell viability; viability change, negative = cytotoxic: at 92.2 µM (top of the series). In a few lines: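 Quantitative HTS in SH-SY5Y neuroblastoma cells, 40 hr treatment at 37 °C, ATP content by luciferase luminescence; AC50 from Hill fits.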
The nature of assay [3]: Cell Viability - Renal Proximal Tubule (AID 545).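 Further: cells exposed to compound for 40 hours; nearly all actives have a fitted effect of over 40% in size.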 A digest of the protocol:
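Cytotoxicity is scored as a concentration-dependent drop in cellular ATP in primary rat renal proximal tubule cells exposed for 40 hr. AC50 derives from Hill modelling.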

The nature of assay [4]: Cellular Toxicity (caspase-3) HepG2 (AID 654).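 Further: cells exposed to compound for 16 hours before reading; 0% = DMSO alone and 100% = caspase signal from 100 µM tamoxifen.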 In a few lines: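 Concentration-response AC50 values reflect caspase-3/7 induction in HepG2 cells after 16 hours of compound exposure, quantified by luminescence from liberated aminoluciferin and referenced to 100 uM tamoxifen as full stimulation.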
Assay [5] is described as follows: Cellular Toxicity (caspase-3) Jurkat (AID 655).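 Further: cells exposed to compound for 16 h at 37 °C before reading.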 Further: potency means the concentration at half of the fitted maximal effect. Particulars: Jurkat caspase-3 activation, luminescence; caspase-3 activation: at 92.2 µM (top of the series), DMSO = 0%, tamoxifen = 100%. In a few lines: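 Caspase 3/7 activation is scored as increased luminescence in Jurkat cells cultured with compound for 16 hours in complete medium. AC50 values come from Hill fits of qHTS concentration-response data normalized to DMSO and 100 uM tamoxifen controls.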

Assay [6] can be described thus: Cellular Toxicity (caspase-3) HUV-EC-C (AID 656). A digest of the protocol:
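Read-out: luminescence proportional to caspase 3/7 activity, measured 20 min after adding Caspase-Glo 3/7 reagent. Cells (HUV-EC-C) had received compound for 16 hr at 37°C. Increases relative to DMSO and 100 uM tamoxifen gave concentration-response AC50 values.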

Assay [7] can be described thus: Cellular Toxicity (caspase-3) SHSY5Y (AID 657). In a few lines:
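Cells plated and incubated 5 h at 37 °C, dosed over a concentration range, incubated 16 h, then given Caspase-Glo 3/7 reagent for 1 h at room temperature before luminescence reading. Staurosporine (10 uM) defined full stimulation.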

The nature of assay [8]: Cellular Toxicity (caspase-3) BJ (AID 658).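 Further: 0% = DMSO basal and 100% = 10 µM staurosporine.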 A digest of the protocol:
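Caspase-Glo 3/7 luminescence, read 1 hr after reagent at room temperature, in normal BJ fibroblasts exposed 16 hours at 37 °C. AC50 values from Hill-equation concentration-response, scaled between DMSO basal and 10 uM staurosporine as 100%.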

The nature of assay [9]: Cellular Toxicity (caspase-3) MRC-5 (AID 659).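 Further: 0% = DMSO basal and 100% = 10 µM staurosporine.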 A digest of the protocol: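 Luminescent Caspase-Glo 3/7 read-out (1 h, room temperature) after a 16 h, 37 °C compound exposure of MRC-5 lung fibroblasts at 1500 cells/well. Concentration-response AC50 from Hill equation; 0% DMSO, 100% 10 uM staurosporine.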
Assay [10] is described as follows: Cellular Toxicity (caspase-3) Mesangial (AID 660).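 Further: cells exposed to compound for 16 h before the caspase read.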 Particulars: mesangial cells, normalized: DMSO 0%, 100 µM tamoxifen 100%; at 91.7 µM (top of the series). In a few lines: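 AC50 values come from Hill-equation fits of caspase 3/7 activation, measured as Caspase-Glo luminescence in human glomerular mesangial cells exposed to compound for 16 h at 37 °C; 100% set by 100 uM tamoxifen.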

The nature of assay [11]: Cellular Toxicity (caspase-3) SK-N-SH (AID 661).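 Further: 0% = DMSO basal and 100% = 10 µM staurosporine.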 In a few lines:
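Apoptosis readout in SK-N-SH neuroblastoma: Caspase-Glo 3/7 luminescence following 16 hr treatment in complete culture medium. Normalization used DMSO and 10 uM staurosporine controls.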

Assay [12] in a line: Cellular Toxicity (caspase-3) H-4-II-E (AID 663).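 Further: cells exposed to compound for 16 hr before readout.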 The note with it: H-4-II-E rat hepatoma, scaled: DMSO 0%, 100 µM tamoxifen 100%; at 92.2 µM (top of the series). A digest of the protocol: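 Caspase 3/7 activation measured by luminescent aminoluciferin substrate cleavage after 16 hr compound treatment of H-4-II-E cells in complete medium. Increase normalized between DMSO (basal) and 100 uM tamoxifen (100%); Hill-equation AC50 from concentration-response.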

Assay [13] is described as follows: Cellular Toxicity (caspase-3) Hek293 (AID 664).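 Further: cells exposed to compound for 16 h at 37 °C before readout.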 The note with it: HEK293 caspase-3 activation, DMSO = 0%, 100 µM tamoxifen = 100%; at 92.2 µM (top of the series). A digest of the protocol:
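Apoptosis readout: Caspase-Glo 3/7 signal in human HEK293 cells following 16-hour compound incubation. Responses scaled between DMSO baseline and 100 uM tamoxifen.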

Assay [14] can be described thus: Cellular Toxicity (caspase-3) N2a (AID 665).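 Further: compound exposure lasted 16 h at 37 °C before readout.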 A digest of the protocol:
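Concentration-response qHTS: compound-induced caspase-3/7 luminescence in N2a cells (16 h, 37 °C), relative to DMSO and 10 uM staurosporine controls; AC50 obtained using the standard Hill equation.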

Assay [15] can be described thus: Cellular Toxicity (caspase-3) NIH 3T3 (AID 666). A digest of the protocol: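 Activity: caspase-3/7 induction, NIH 3T3 cells, 16 hr treatment at 37°C, luminescent Caspase-Glo detection; AC50 via Hill equation.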
Assay [16] in a line: Cellular Toxicity (caspase-3) Renal Proximal Tubule (AID 667).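 Further: cells exposed to compound for 16 hours at 37 °C before detection; 0% = DMSO basal and 100% = 10 µM staurosporine.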 The note with it: Potency: caspase-3 activation. A digest of the protocol: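 In qHTS format, rat primary proximal tubule cells seeded at 1000 per well are exposed to compounds for 16 hours at 37 °C. An increase in Caspase-Glo 3/7 luminescence indicates caspase activation.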
The target of assay [17] is Cytochrome P450 3A4 (Homo sapiens) (UniProt P08684). Put plainly: qHTS Assay for Inhibitors and Substrates of Cytochrome P450 3A4 (AID 884). Further: on the % scale 0 is the no-effect control and ±100 the full control effect; nearly all actives have a fitted effect of over 50% in size. A digest of the protocol: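 Luminescent readout of luciferin produced by CYP3A4 (20 nM) dealkylation of Luciferin-PPXE, 25 uM (its KM). NADPH-driven reaction ran 60 min at RT after 10 min compound preincubation; data scaled to 57 uM ketoconazole as 100% inhibition.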
Cytochrome P450 3A4 (Homo sapiens), sequence (P08684 whole entry, looked up): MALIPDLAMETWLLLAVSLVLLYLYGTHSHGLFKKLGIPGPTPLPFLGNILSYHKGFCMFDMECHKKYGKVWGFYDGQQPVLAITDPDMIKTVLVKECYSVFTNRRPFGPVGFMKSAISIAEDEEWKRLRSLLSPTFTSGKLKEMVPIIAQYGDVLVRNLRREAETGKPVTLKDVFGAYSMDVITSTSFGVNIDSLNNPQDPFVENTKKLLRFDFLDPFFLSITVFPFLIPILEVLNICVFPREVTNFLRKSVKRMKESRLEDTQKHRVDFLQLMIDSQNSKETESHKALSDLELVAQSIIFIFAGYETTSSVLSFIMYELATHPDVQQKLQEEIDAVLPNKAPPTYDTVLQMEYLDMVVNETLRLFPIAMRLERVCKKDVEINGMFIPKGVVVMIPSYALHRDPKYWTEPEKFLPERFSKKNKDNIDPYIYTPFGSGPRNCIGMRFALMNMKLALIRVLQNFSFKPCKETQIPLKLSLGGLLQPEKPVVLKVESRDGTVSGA

Assay [18] can be described thus: Cell Viability - LYMP2-001 (AID 921).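 Further: cells exposed to compound for 24 h at 37 °C; 0% = DMSO only and full inhibition = tetraoctylammonium bromide control wells; nearly all actives have a fitted effect of over 70% in size.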 In a few lines: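 qHTS, 1536-well; lymphoblastoid cells, 24 hr compound, 37 C; ATP by CellTiter-Glo, 30 min RT; luminescence; Hill-fit AC50.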
Assay [19] in a line: Cell Viability - Mesenchymal (AID 546).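 Further: cells exposed to compound for 40 hours before reading.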 In a few lines:
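CellTiter-Glo luminescence (intracellular ATP, 20 min room temperature) after 40 hr compound exposure at 37 °C of 1000 glomerulus-derived human kidney mesenchymal cells/well; AC50 values obtained by fitting qHTS concentration-response data to the Hill equation.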

SMILES strings stand for the structures. Values without a mark were called inactive. Inconclusive results are not listed. Active and inactive are the calls of the source. The call rests on the fitted dose curve; in most records, active means well fitted curve in the direction sought with a large enough effect; inconclusive means small, poorly fitted or top-dose-only effect, or another doubt; inactive means no such curve, though single readings can be large; an effect the other way counts as inactive or inconclusive.

Here are results for nine compounds from PubChem BioAssay (NCATS).

With `CC(C)=CCl`, the Potency entry in assay [1], in assay [2], in assay [3], in [4], in assay [16] and in assay [17] was “inactive” each time. Also, the Potency entry in [18] was “inactive”. The caspase-3 activation in assay [5] is -0.417%; in [10], 0.522%; in assay [12] it was -0.24%; in assay [13] it was 1.55%. In addition, the outcome in assay [6], in assay [7], in assay [8], in [9], in assay [11] and in assay [14] was inactive. For the same compound, the compound was called inactive in assay [15].

Turning to `C=CCCCCCC`, the Potency result in [1], in assay [2], in [3], in [19], in assay [4] and in assay [16] was “inactive” in each case. Moreover, the Potency entry in [17] and in assay [18] was “inactive” in each case. Further, the compound was classed as inactive in assay [6], in assay [7], in assay [9], in assay [11], in [14] and in [15]. For the same compound, the caspase-3 activation in assay [10] is 0.339%; in assay [12] it was 1.37%; in assay [13] it was -0.874%.

With `Cc1ccc(C)c(N)c1`, the Potency entry in [1], in [2], in assay [3], in assay [19], in assay [4] and in assay [16] was “inactive” each time. The Potency entry in assay [17] and in assay [18] was “inactive” each time. Also, the call in assay [6], in assay [7], in assay [9], in assay [11], in assay [14] and in [15] was inactive. The caspase-3 activation in [12] and in [13] was 3.4% each time.

Consider `O=[N+]([O-])c1ccccc1CCO`, for which the Potency entry in assay [1], in [3], in assay [19], in assay [4], in assay [16] and in assay [17] was “inactive” throughout. Besides, in assay [18], the Potency result was “inactive”. Further, the caspase-3 activation in [5] was 0.961%; in assay [10] it was -1.29%; in assay [12] it was 1.12%; in [13], -0.925%. The outcome in [6], in assay [7], in [8], in assay [9], in assay [11] and in [14] was inactive. Further, the result in assay [15] was inactive.

On to `O=Nc1ccc(NO)cc1`, for which the Potency result in assay [1], in assay [19], in assay [4], in assay [16] and in [17] was “inactive” in each case. Also, in assay [2], the viability change, negative = cytotoxic is -93.1% (active). For the same compound, the Potency in assay [5] is 31.6 µM (active). Moreover, the call in [6], in assay [7], in assay [8], in assay [11], in assay [14] and in [15] was inactive. Besides, the caspase-3 activation in [10] was 0.317%; in assay [12], 1.96%; in assay [13], 11.4%.

For the compound `Clc1cc(Cl)cc(Cl)c1`, the Potency entry in assay [1], in assay [2], in assay [3], in [4], in [16] and in [17] was “inactive” each time. The Potency result in [18] is “inactive”. The result in assay [6], in [7], in [8], in assay [9], in assay [11] and in [14] was inactive. Also, the outcome in assay [15] was inactive. For the same compound, the caspase-3 activation in assay [10] is -0.669%; in assay [12], 0.838%; in assay [13], 0.505%.

Consider `NC(=O)NC(N)=O`, for which the Potency result in assay [1], in assay [2], in assay [3], in assay [4], in assay [16] and in [18] was “inactive” throughout. Moreover, the caspase-3 activation in assay [5] is 0.487%; in [10], -0.43%; in assay [12], -0.188%; in [13], 0.826%. For the same compound, the compound was called inactive in assay [6], in [7], in assay [8], in assay [9], in [11] and in assay [14]. In addition, in assay [15], the compound was called inactive.

Regarding `Cc1cccc2cccnc12`, the Potency entry in assay [1], in assay [2], in assay [3], in [4], in assay [16] and in [17] was “inactive” in each case. Also, in [18], the Potency result was “inactive”. Also, the caspase-3 activation was -0.137% in assay [5], -0.268% in assay [10], 0.865% in assay [12] and -1.22% in assay [13]. Moreover, the result in assay [7], in assay [8], in [14] and in assay [15] was inactive.

Consider `O=C1OC(=O)c2cc([N+](=O)[O-])ccc21`, for which the Potency entry in [1], in [3], in assay [19], in [4], in assay [16] and in assay [17] was “inactive” in each case. In addition, the Potency entry in assay [18] was “inactive”. Moreover, the caspase-3 activation is -2.27% in [5], -0.00553% in assay [10], -0.24% in assay [12] and -0.39% in assay [13]. Also, the compound was classed as inactive in [6], in [7], in assay [8], in assay [9], in assay [11] and in [14]. For the same compound, the call in [15] was inactive.
